# Structures can show the parent of a compound that is named as a salt.
# Test system: Neuro-2a
# Test: neurite formation score, plate-normalized to DMSO control mean 5.04 (score (0-8 scale)); higher = more or longer neurites
# Conditions: 0.1 µM
# Method: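 Neuro-2a mouse neuroblastoma cells in PLL-coated 96-well plates were pre-treated for 1 h in DMEM(+) with each kinase inhibitor at 0.1 µM, then switched to serum-free DMEM(-) with inhibitor to induce neurite outgrowth and fixed about 2-3 h later. Three blinded observers scored neurite formation from 0 (no neurites) to 8 (long neurites on almost all cells).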
row,SMILES,neurite formation score
1,Oc1cc(O)cc(/C=C/c2ccc(O)c(O)c2)c1 [Piceatannol],4.75
2,Nc1nccc(Oc2ccc(NC(=O)c3c[nH]cc(-c4ccc(F)cc4)c3=O)cc2F)c1Cl,4.92
3,CCS(=O)(=O)Nc1ccc2[nH]c(O)c(C(=Nc3ccc(CN4CCCCC4)cc3)c3ccccc3)c2c1 [Hesperadin],3.92
4,CCN(CC)CCCC(C)Nc1ccnc2cc(Cl)ccc12 (stereo not drawn) [Chloroquine diphosphate],4.58
5,N#CCNC(=O)c1ccc(-c2ccnc(Nc3ccc(N4CCOCC4)cc3)n2)cc1,4.92
6,C[C@]1(O)C[C@@H](c2nc(-c3ccc4ccc(-c5ccccc5)nc4c3)c3c(N)nccn32)C1 [Linsitinib],4.54
7,CS(=O)(=O)N1CCN(Cc2cc3nc(-c4cccc5[nH]ncc45)nc(N4CCOCC4)c3s2)CC1,5.21
8,CNC(=O)c1cc(Oc2ccc(NC(=O)Nc3ccc(Cl)c(C(F)(F)F)c3)c(F)c2)ccn1 [Regorafenib hydrochloride],4.92
9,OCCn1cc(-c2cnc3nnn(Cc4ccc5ncccc5c4)c3n2)cn1,3.25
10,Cc1cc(C)c(/C=C2\C(=O)Nc3ccccc32)[nH]1 [Semaxanib (SU5416)],5.42
11,Nc1cccc(S(=O)(=O)N2CCCN(S(=O)(=O)c3ccc4c(c3)OCCO4)CC2)c1,4.09
12,COc1cc2c(N3CCN(C(=O)Nc4ccc(OC(C)C)cc4)CC3)ncnc2cc1OCCCN1CCCCC1 [Tandutinib (MLN518)],4.58
13,NC1(C(=O)N[C@@H](CCO)c2ccc(Cl)cc2)CCN(c2ncnc3[nH]ccc23)CC1,5.38
14,CCOC(=O)c1cnc2ccc(-c3cncc(NS(=O)(=O)c4ccccc4)c3)cn12,0.0843
15,CC(C)[C@H](CO)Nc1nc(Nc2cccc(Cl)c2)c2ncn(C(C)C)c2n1 [Purvalanol A],5.08
16,C[C@H](Nc1ncnc2nc[nH]c12)c1cc2cccc(Cl)c2c(=O)n1-c1ccccc1,5.04
17,FC(F)c1nc2ccccc2n1-c1nc(N2CCOCC2)nc(N2CCOCC2)n1,4.21
18,Cc1csc(-c2nnc(Nc3ccc(Oc4ncccc4-c4ccnc(N)n4)cc3)c3ccccc23)c1,4.58
19,O=C(NOC[C@H](O)CO)c1ccc(F)c(F)c1Nc1ccc(I)cc1F,4.71

row,SMILES,neurite formation score
1,CNC(=O)c1cc(Oc2ccc3nc(N[C@@H]4CCCC[C@H]4O)sc3c2)ccn1,4.75
2,Cc1cnc(NC(=O)Nc2cc(Br)c(C)cc2OC[C@@H]2CNCCO2)cn1,4.58
3,Cc1nc(NC(=O)N2CCC[C@H]2C(N)=O)sc1-c1csc(C(C)(C)C)n1,5.21
4,O=C1c2ccc(Nc3ccc(F)cc3F)cc2CCc2ccc(OC[C@H](O)CO)cc21 [Skepinone-L],5.25
5,N#CC[C@H](C1CCCC1)n1cc(-c2ncnc3[nH]ccc23)cn1,5.04
6,N#Cc1c(O)c2c(-c3ccc(-c4ccccc4O)cc3)csc2[nH]c1=O,5.58
7,Cn1c(=O)n(-c2ccc(C(C)(C)C#N)cc2)c2c3cc(-c4cnc5ccccc5c4)ccc3ncc21,5.21
8,O=C1NC(=O)C(c2cnc3ccccn23)=C1c1cn2c3c(cc(F)cc13)CN(C(=O)N1CCCCC1)CC2,-0.576
9,CCc1cccc(CC)c1NC(=O)N1Cc2[nH]nc(NC(=O)c3ccc(N4CCN(C)CC4)cc3)c2C1,5.09
10,CN1CCC(CNc2ccc3ncc(-c4cccc(OC(F)(F)F)c4)n3n2)CC1 [SGI-1776 free base],5.25
11,O=c1oc2c(O)c(O)cc3c(=O)oc4c(O)c(O)cc1c4c23 [Ellagic acid],4.42
12,O=c1sn(-c2cccc3ccccc23)c(=O)n1Cc1ccccc1 [Tideglusib],5.08
13,NC(=O)c1cccc(-c2cc(Nc3ccc(OC(F)(F)F)cc3)ncn2)c1,3.76
14,Nc1nc(Nc2ccc3c(c2)CCC(N2CCCC2)CC3)nn1-c1cc2c(nn1)-c1ccccc1CCC2 (stereo not drawn),4.54
15,COc1cc(OC)c(/C=C/S(=O)(=O)Cc2ccc(OC)c(NCC(=O)O)c2)c(OC)c1,3.04
16,COc1cc2c(c(OC)c1OC)-c1c(cc3c(c1OC)OCO3)CC(C)C(C)C2 (stereo not drawn) [Schizandrin B],5.08
17,CCOc1cc(N2CCC(O)CC2)ccc1Nc1ncc2c(n1)N(C)c1ccccc1C(=O)N2C,4.92
18,C[S+]([O-])c1ccc(-c2nc(-c3ccc(F)cc3)c(-c3ccncc3)[nH]2)cc1 (stereo not drawn),4.88
19,Cc1cc(C)nc(NS(=O)(=O)c2ccc(NC(=S)NC(=O)COc3ccc(Br)cc3Cl)cc2)n1,3.88
